Inconclusive results are not listed. Calls of active or inactive are those of the source. The call rests on the fitted dose curve; in most records, active means well fitted cell-killing curve with a large enough effect; inconclusive means small, poorly fitted or top-dose-only effect, or effect the other way; inactive means no such curve, though single readings can be large or run the other way.

The source of these data is PubChem BioAssay (NCATS).
Potency means the concentration at half of the fitted maximal effect.

The experiment in a line: Viability qHTS for spleen associated tyrosine kinase inhibitor (SYKi) naive MV4-11 cells (AID 1963823). Further: nearly all actives have a fitted effect of over 40% in size. The following applies: MV4-11 AML viability, CellTiter-Glo luminescence, 72 h; series mostly up to 45 µM; viability (% of control): at the top concentration. Put shortly:
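SYK inhibitor-naive MV4-11 cells, 500 per well, exposed to compounds for 72 hr at 37 C, 5% CO2. Viability read as CellTiter-Glo luminescence after 10 min at room temperature.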
A general note: In qHTS, concentration-response curves come from the screen itself.
`O=C(O[C@H]1[C@@H]2C[C@@H]3OC[C@@](O)([C@H]2[C@H](O[C@@H]2O[C@H](CO)[C@@H](O)[C@H](O)[C@H]2O)O3)[C@@H]1O)c1ccccc1`: the “viability (% of control)” value was 81.6% [at 17.3 µM] (inactive).

Take `C=C(C)C(=O)O[C@H]1C[C@@](C)(OC(C)=O)[C@@]2(O)CC[C@@](C)(O)[C@H](OC(C)=O)[C@@]23OC(=O)C(COC)=C13`: the Potency is 8.93 µM (active).

For the compound `C=C1C2(CCC(=O)OC2(C)C)CC(OC(=O)/C(C)=C/C)C2(C)C13OC14C(=O)OC(C)(C(=O)C12C(=O)OC4C)C3OC(C)=O` (configuration not stated), the “viability (% of control)” value was 78.6% [at 17.3 µM] (inactive).

As for `CC#CC(=O)N1CC[C@@H](n2c(=O)n(-c3ccc(Oc4ccccc4)cc3)c3c(N)ncnc32)C1`, the Potency is 7.42 µM (active).

As for `COc1ccc(/C=C/C(=O)O[C@@H]2[C@@H](OC(C)=O)[C@@H](OC(C)=O)[C@H](O[C@H]3[C@@H]4C=CO[C@@H](O[C@@H]5O[C@H](CO)[C@@H](O)[C@H](O)[C@H]5O)[C@@H]4[C@@]4(CO)O[C@@H]34)O[C@H]2C)cc1`, the “viability (% of control)” value was 72.7% [at 17.3 µM] (inactive).

As for `CONC(=O)c1ccccc1Nc1cc(Nc2cc(C)nn2C(C)C)ncc1Cl`, the Potency was 6.61 µM (active).

`CC(C)n1cc(-c2ccc(Oc3ccccc3)cc2)c2c(N)ncnc21`: the Potency is 0.092 µM (active).

`Cc1ccc2c(c1)C=Cc1cc(C)ccc1C2c1cn(Cc2ccc(C(=O)Nc3nn[nH]n3)o2)c(=O)[nH]c1=S`: the “viability (% of control)” value was 85.5% (inactive).

As for `CC(=O)OCC(=O)O[C@@H]1[C@H]2[C@@H](OC(=O)c3ccccc3)[C@@H](C)C[C@]2(O)[C@H](OC(C)=O)C2(C)[C@H]3CC(C)(C)C(=O)[C@@H]3CC1(OC(C)=O)[C@@H]2OC(C)=O` (some centres not stated), the “viability (% of control)” value is 75% [at 17.3 µM] (inactive).

As for `O=C(Nc1ccc(S(=O)(=O)C(F)(F)F)cc1)C1=CCN(c2ncccc2C(F)(F)F)CC1`, the Potency was 5.8 µM (active).

As for `C[C@@H]1O[C@@H](O[C@H]2[C@H](O[C@H]3[C@H](O[C@H]4CC[C@@]5(C)C(CC[C@]6(C)C5CC=C5[C@@H]7CC(C)(C)C[C@@H](O)[C@]7(C)CC[C@]56C)[C@@]4(C)CO)O[C@H](C(=O)O)[C@@H](O)[C@@H]3O)O[C@H](C(=O)O)[C@H](O)[C@@H]2O)[C@H](O)[C@H](O)[C@H]1O` (some centres not stated), the viability (% of control) is 83.8% [at 9.25 µM] (inactive).

For the compound `CC(CC(C)O[C@@H]1O[C@H](CO)[C@@H](O)[C@H](O)[C@H]1O)OC(=O)/C=C/c1ccc(O)cc1` (some centres not stated), the “viability (% of control)” value is 86.9% [at 17.3 µM] (inactive).

`NC(=O)c1cccc(-c2cc(O)cc(OC(=O)NC3CCCCC3)c2)c1`: the “viability (% of control)” value was 68.9% [at 17.3 µM] (inactive).

Regarding `CC(=O)O[C@@H]1CC[C@@]2(C)[C@H](CC[C@@H]3[C@@H]2C[C@H](OC(C)=O)[C@]2(C)[C@@H](C(C)=O)CC[C@@H]32)C1`, the Potency was 8.2 µM (active).

With `O=C1OC(/C=C/c2ccccc2)=NC/1=C\c1cccnc1`, the “viability (% of control)” value is 80.8% (inactive).

With `CC1=C(C(=O)Nc2cc(Cl)ccc2Cl)C(c2ccco2)C2=C(CCCC2=O)N1` (configuration not stated), the Potency was 14.6 µM (active).

With `CN1CCN(CCCN2c3ccccc3Sc3ccc(S(=O)(=O)N(C)C)cc32)CC1`, the Potency was 11.9 µM (active).

Regarding `CC(C)n1nc(-c2ccc(NC(=O)Nc3cccc(C(F)(F)F)c3)cc2)c2c(N)ncnc21`, the “viability (% of control)” value was 4.49% (inactive).

On to `COc1cc(C(=O)OC[C@@]2(O)CO[C@@H](O[C@H]3[C@H](Oc4ccc(C(=O)O)cc4OC)O[C@H](CO)[C@@H](O)[C@@H]3O)[C@@H]2O)ccc1O`, for which the “viability (% of control)” value was 86.6% [at 17.3 µM] (inactive).

As to `COC(=O)C1=COC(O[C@@H]2O[C@H](CO[C@@H]3O[C@H](COC(=O)/C=C\c4ccc(O)cc4)[C@@H](O)[C@H](O)[C@H]3O)[C@@H](O)[C@H](O)[C@H]2O)C2C(CO)=CCC12` (some centres not stated), the “viability (% of control)” value is 4.93% [at 17.3 µM] (inactive).

`CCN(CC)CCCS(=O)(=O)N[C@H](CCc1ccccc1)c1nc(Cc2ccc(Br)cc2)no1`: the Potency was 20.6 µM (active).

In the case of `O=C(N/N=C/c1ccccc1O)c1ccncc1`, the Potency is 0.944 µM (active).

Regarding `COC1CC(O[C@H]2CC[C@]3(C)C4CC[C@@]5(C)C(=O)[C@]4(CC[C@@H]3C2)CC[C@@H]5C2=CC(=O)OC2)OC(C)C1OC1OC(COC2OC(CO)C(O)C(O)C2O)C(O)C(O)C1O` (some centres not stated), the Potency is 1.1 µM (active).

On to `Nc1nc(Nc2ccc3c(c2)CCC(N2CCCC2)CC3)nn1-c1cc2c(nn1)-c1ccccc1CCC2` (configuration not stated), for which the Potency was 0.231 µM (active).

As to `CCC(C)CNCC(=O)N1CCC2SC=CC2C1COc1cccc(C)c1` (configuration not stated), the Potency was 11.6 µM (active).

For the compound `C=CC1(C)CC(OC(=O)C(=C)C(O)COC(C)=O)C(C(=C)C(=O)OC)C(O)C1C(=C)CO` (configuration not stated), the Potency was 8.93 µM (active).

In the case of `OC[C@H]1O[C@@H](O[C@H]2[C@H](OCCc3ccccc3)O[C@H](CO)[C@@H](O)[C@@H]2O)[C@H](O)[C@@H](O)[C@@H]1O`, the “viability (% of control)” value is 103% [at 17.3 µM] (inactive).
